Test results: the supplement of paper PMC8387472

Assays:
Test in all cases: fraction of 1-bp insertions among edited reads; higher = more 1-bp insertion outcomes
Details in all cases: mESC; 2uM; 72 h treatment, harvest day 5
[1] = compound: CCn1c(=O)c(-c2ccc(Cl)cc2Cl)cc2cnc(Nc3ccc(N4CCNCC4)c(F)c3)nc21
[2] = compound: CNc1ccc([N+](=O)[O-])c(Nc2ccc3[nH]ncc3c2)n1
Rifapentine = compound: CO[C@H]1/C=C/O[C@@]2(C)Oc3c(C)c(O)c4c(O)c(c(/C=N/N5CCN(C6CCCC6)CC5)c(O)c4c3C2=O)NC(=O)/C(C)=C\C=C\[C@H](C)[C@H](O)[C@@H](C)[C@@H](O)[C@@H](C)[C@H](OC(C)=O)[C@@H]1C [Rifapentine]
[3] = compound: COc1ccccc1-c1cc(Nc2cccc(CS(N)(=O)=O)c2)ncn1
[4] = compound: C[C@@H]1CN(CC(=O)Nc2ccc3c(c2)Cc2cccc(-c4cc(=O)cc(N5CCOCC5)o4)c2S3)C[C@H](C)O1
[5] = compound: Cc1cc(C)nc(SCC(=O)Nc2ncc(Cc3cccc4ccccc34)s2)n1
[6] = compound: Cc1ccc(C(=O)NCCCCCC(=O)Nc2ccccc2N)cc1
[7] = compound: Cc1cccc(CC(=O)N2CCc3c2ccc(-c2cn(C)c4ncnc(N)c24)c3F)n1
[8] = compound: NC(=O)c1ccc2nc(-c3ccc(Oc4ccc(Cl)cc4)cc3)[nH]c2c1 [Chk 2 inhibitor II (BML-277)]
Tucidinostat (Chidamide) = compound: Nc1cc(F)ccc1NC(=O)c1ccc(CNC(=O)/C=C/c2cccnc2)cc1 [Tucidinostat (Chidamide)]
Pemetrexed = compound: Nc1nc2[nH]cc(CCc3ccc(C(=O)N[C@@H](CCC(=O)O)C(=O)O)cc3)c2c(=O)[nH]1 [Pemetrexed]
[9] = compound: Nc1ncnc2c1c(-c1cnc3[nH]ccc3c1)nn2C1CCCC1
[10] = compound: O=C(c1cccc(Cl)c1F)N1CCN(Cc2cccc(Nc3nccs3)n2)CC1
Kenpaullone = compound: O=C1Cc2c([nH]c3ccc(Br)cc23)-c2ccccc2N1 [Kenpaullone]
Genistein = compound: O=c1c(-c2ccc(O)cc2)coc2cc(O)cc(O)c12 [Genistein]
[11] = compound: O=c1cc(N2CCOCC2)oc2c(-c3ccc4c(c3)OCCO4)csc12
Mercaptopurine (6-MP) = compound: S=c1[nH]cnc2nc[nH]c12 [Mercaptopurine (6-MP)]
[12] = compound: S=c1nc[nH]c2nc[nH]c12 [6-Mercaptopurine (6-MP) Monohydrate]

Row | Target | fraction of 1-bp insertions among edited reads [1] | fraction of 1-bp insertions among edited reads [2] | fraction of 1-bp insertions among edited reads (Rifapentine) | fraction of 1-bp insertions among edited reads [3] | fraction of 1-bp insertions among edited reads [4] | fraction of 1-bp insertions among edited reads [5] | fraction of 1-bp insertions among edited reads [6] | fraction of 1-bp insertions among edited reads [7] | fraction of 1-bp insertions among edited reads [8] | fraction of 1-bp insertions among edited reads (Tucidinostat (Chidamide)) | fraction of 1-bp insertions among edited reads (Pemetrexed) | fraction of 1-bp insertions among edited reads [9] | fraction of 1-bp insertions among edited reads [10] | fraction of 1-bp insertions among edited reads (Kenpaullone) | fraction of 1-bp insertions among edited reads (Genistein) | fraction of 1-bp insertions among edited reads [11] | fraction of 1-bp insertions among edited reads (Mercaptopurine (6-MP)) | fraction of 1-bp insertions among edited reads [12]
1 | 35.0 (DMSO control at this site: 1-bp insertion 0.01, MH deletion 0.72, edited 0.098) CCACTTTTAGAGAGGGTGAAAATCATCAGTTATCATCAGGGCAACAAATTGCTTTCTCCTA | 0.0264 | 0.00485 | 0.0103 | 0.0267 | 0.125 | 0.0279 | 0.0384 | 0.0134 | 0.0163 | 0.0535 | 0.0156 | 0.0183 | 0.0381 | 0.0204 | 0.00956 | 0.0278 | 0.0333 | 0.0402
2 | 40.0 (DMSO control at this site: 1-bp insertion 0.072, MH deletion 0.192, edited 0.189) GCGAATCAACTGTTCAACAACAGCAGCAGCCACCTGGAGGACTACAGTGGCCTGTCCGTGT | 0.0675 | 0.0835 | 0.0737 | 0.076 | 0.124 | 0.0746 | 0.0721 | 0.0741 | 0.0639 | 0.0778 | 0.0582 | 0.107 | 0.0793 | 0.0742 | 0.0673 | 0.0807 | 0.0821 | 0.084
3 | 25.0 (DMSO control at this site: 1-bp insertion 0.017, MH deletion 0.774, edited 0.143) GGGCCTGAATGGTGTGGACATCTACTCGCTGGTGAGCTGGTGACTGAAAACATTCAGTGGC | 0.0225 | 0.0261 | 0.0237 | 0.0265 | 0.0481 | 0.0281 | 0.0223 | 0.0292 | 0.0214 | 0.0363 | 0.0305 | 0.0264 | 0.0219 | 0.0271 | 0.0281 | 0.0315 | 0.0245 | 0.0323
4 | 45.0 (DMSO control at this site: 1-bp insertion 0.017, MH deletion 0.666, edited 0.101) TTACACAGCATGAACTGCTAGGTGATGATGTCAGATTCGGTTTTACTAACTTCTCCAAAAA | 0.0237 | 0.0246 | 0.0255 | 0.037 | 0.0735 | 0.0352 | 0.0235 | 0.0353 | 0.0266 | 0.0198 | 0.0325 | 0.0301 | 0.0412 | 0.0351 | 0.0293 | 0.0264 | 0.0287 | 0.0267
5 | 4.0 (DMSO control at this site: 1-bp insertion 0.146, MH deletion 0.523, edited 0.125) ACGCCTTAGTGCACGAGTGACGGGATAATGTGGTCTCAGGTAATTGATAGGCTTCCAACTT | 0.102 | 0.165 | 0.101 | 0.15 | 0.416 | 0.132 | 0.145 | 0.167 | 0.102 | 0.171 | 0.121 | 0.237 | 0.18 | 0.171 | 0.126 | 0.137 | 0.161 | 0.153
6 | 18.0 (DMSO control at this site: 1-bp insertion 0.114, MH deletion 0.789, edited 0.094) GCGCAAGTGCATAAGTTTTTCTTAAGGCGTGCCTTTAAGGCGTGCCTTTGTCGGTCCTGGA | 0.0919 | 0.103 | 0.103 | 0.109 | 0.18 | 0.105 | 0.113 | 0.128 | 0.0891 | 0.0964 | 0.0804 | 0.12 | 0.114 | 0.134 | 0.0973 | 0.0588 | 0.137 | 0.13
7 | 19.0 (DMSO control at this site: 1-bp insertion 0.121, MH deletion 0.101, edited 0.057) TCTGCAGGGGTCGGAACCCGGGGGCTAGGGCTATCCCGGGGGCTAGGGCTATTAGCGAACC | 0.131 | 0.0931 | 0.103 | 0.0834 | 0.27 | 0.0666 | 0.123 | 0.087 | 0.0625 | 0.116 | 0.0345 | 0.138 | 0.109 | 0.0939 | 0.0748 | 0.0634 | 0.0615 | 0.104
8 | 3.0 (DMSO control at this site: 1-bp insertion 0.109, MH deletion 0.149, edited 0.09) TGCTAGCGCCCCCACAAAGCGGACCAGCCAGCACTATAGGGAATAAGGCCAACTTGCACCC | 0.126 | 0.124 | 0.133 | 0.13 | 0.244 | 0.144 | 0.112 | 0.15 | 0.121 | 0.123 | 0.184 | 0.227 | 0.152 | 0.104 | 0.116 | 0.13 | 0.15 | 0.0992
9 | 15.0 GCGCCTCCAATGACCCAGTGGGATCCTACTCCATAATGGGATCCTGGGGATTCCTCGCTCC | – | – | 0.167 | – | – | 0.185 | 0.19 | – | – | 0.158 | – | – | – | – | 0.0821 | – | – | 0.0929
10 | 23.0 AGAACAAAGCGCTCATATAACGATATGGGGGGTTATGGGGGGTTGAATTGCTTCAGCACGA | – | 0.00131 | – | – | – | – | – | – | – | – | – | – | 0.008 | – | – | – | – | –
